From PMC5540273 (PLoS ONE, 2017)
Read-outs that look alike come from different tables or passages of the source.

What was measured:
Settings in all cases: n = 1
[1] = tested on: CHEK2
[2] = tested on: CIT
[3] = tested on: CLK1
[4] = tested on: CLK2
[5] = tested on: CLK3
[6] = tested on: CLK4
[7] = tested on: CSF1R-autoinhibited
[8] = tested on: CSF1R
[9] = tested on: CSK
[10] = tested on: CSNK1A1L
[11] = concentration: 1 μM, replicates: in singlicate
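Also: KINOMEscan kinase panel screen.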

Compound	%Inh [1, 11]	%Inh [2, 11]	%Inh [3, 11]	%Inh [4, 11]	%Inh [5, 11]	%Inh [6, 11]	%Inh [7, 11]	%Inh [8, 11]	%Inh [9, 11]	%Inh [10, 11]	%Inh ([1]; 1 µM)	%Inh ([2]; 1 µM)	%Inh ([3]; 1 µM)	%Inh ([4]; 1 µM)	%Inh ([5]; 1 µM)	%Inh ([6]; 1 µM)	%Inh ([7]; 1 µM)	%Inh ([8]; 1 µM)	%Inh ([9]; 1 µM)	%Inh ([10]; 1 µM)
Cc1cc(N2Cc3ccccc3C2)nc(Nc2ccc(S(=O)(=O)N3CCOCC3)cc2)n1.Cl [GSK1669917]	0%	0%	9%	0%	1%	11%	0%	4%	0%	0%	–	–	–	–	–	–	–	–	–	–
O=C(O)COc1ncnc2cc(-c3ccc4[nH]ncc4c3)sc12	1%	8%	76%	43%	0%	79%	0%	0%	0%	0%	–	–	–	–	–	–	–	–	–	–
CCn1c(-c2ccccn2)nc2cnccc21 [SB-736398]	0%	20%	3%	0%	0%	4%	4%	42%	0%	0%	–	–	–	–	–	–	–	–	–	–
O=C(Nc1ccc2c(c1)OCO2)NC1CCN(c2ccnc(Nc3ccc(F)cc3)n2)C1 (stereo not drawn) [GSK1379724]	0%	23%	10%	0%	0%	6%	0%	0%	1%	2%	–	–	–	–	–	–	–	–	–	–
Clc1cc(Cl)cc(Nc2ccnc(Nc3cc(Cl)cc(Cl)c3)n2)c1 [GSK175726]	0%	22%	17%	36%	22%	38%	0%	3%	0%	0%	–	–	–	–	–	–	–	–	–	–
CC(C)(C)c1ccc(C(=O)Nc2cn3cc(-c4cccnc4)ccc3n2)cc1	6%	28%	84%	41%	32%	74%	10%	30%	13%	15%	–	–	–	–	–	–	–	–	–	–
Cl.NC(=O)c1cccc(Nc2nccc(Nc3ccc(Oc4cccc(Cl)c4)c(Cl)c3)n2)c1 [GW659008]	0%	19%	13%	0%	10%	17%	22%	14%	17%	16%	–	–	–	–	–	–	–	–	–	–
Cc1cc(-c2ccc3c(c2)CC[C@@H](N[C@@H](C)c2ccccc2)C3)cnc1N.Cl [GW412617]	6%	24%	13%	0%	0%	10%	0%	27%	0%	21%	–	–	–	–	–	–	–	–	–	–
Cc1cccc(-c2nc(C)cc(Nc3ccncc3)n2)n1 [GSK257997]	0%	23%	13%	9%	15%	9%	0%	0%	0%	7%	–	–	–	–	–	–	–	–	–	–
Cc1c(Cn2ccn3c(=O)cc(N4CCOCC4)nc23)cccc1C(F)(F)F [GSK2289044]	0%	22%	33%	54%	20%	33%	0%	9%	0%	0%	–	–	–	–	–	–	–	–	–	–
COc1cccc(NC(=O)NC2CCN(c3ccnc(Nc4ccc(F)cc4)n3)C2)c1 (stereo not drawn) [GSK1379721]	27%	23%	25%	1%	21%	0%	17%	14%	6%	0%	–	–	–	–	–	–	–	–	–	–
Cc1ccc(-c2cc(-c3c[nH]nc3-c3ccccn3)ccn2)cc1 [GW684088]	53%	26%	14%	9%	0%	38%	49%	14%	0%	0%	–	–	–	–	–	–	–	–	–	–
Cc1nnc(-c2ccc3occ(-c4ccc(S(C)=O)cc4)c3c2)[nH]1 (stereo not drawn)	10%	0%	0%	22%	0%	29%	8%	5%	0%	26%	–	–	–	–	–	–	–	–	–	–
Cc1ccc(NC(=O)Nc2cccc(C(F)(F)F)c2)cc1 [GSK955403]	–	–	–	–	–	–	–	–	–	–	0%	29%	3%	36%	0%	0%	0%	0%	28%	0%
Cn1ccc2ncnc(Oc3ccc(NC(=O)Nc4ccccc4)cc3)c21	14%	22%	1%	0%	0%	14%	10%	95.1%	0%	3%	–	–	–	–	–	–	–	–	–	–
COc1cccc(-c2cc(-c3c[nH]nc3-c3ccccn3)ccn2)c1 [GW680338]	18%	7%	22%	22%	0%	28%	51%	0%	0%	8%	–	–	–	–	–	–	–	–	–	–
CN(C)CCN(C)C(=O)c1cc(-c2ccncc2)c(-c2ccc(Cl)c(O)c2)o1.Cl.Cl [SB-710397]	12%	21%	18%	0%	9%	25%	0%	3%	0%	20%	–	–	–	–	–	–	–	–	–	–
CS(=O)(=O)c1ccc(-c2nc3n(c2-c2ccncc2)CCC3)cc1 [SKF-105942]	0%	4%	11%	0%	0%	0%	0%	0%	100%	2%	–	–	–	–	–	–	–	–	–	–
